# Activity calls are given as the source filed them. The calls were made as follows: active = hit-call score of the fitted dose curve at least 0.9, where 1 is the maximum; inactive = score below 0.9.
# Legend:
# Conditions in all cases: mRNA level, 48 h; actives raise or lower the signal
# [1] = read-out: Interleukin 6 (IL6), IL6 (gene 3569); assay: LTEA_HepaRG_IL6: Life Technologies and Expression Analysis (LTEA) Assay for Interleukin 6 (IL6) using HepaRG (AID 2283509)
# Outline: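 qRT-PCR read-out of IL6 transcript, normalized to three housekeeping genes, after 48 h chemical exposure of HepaRG cells; 8-point half-log series, top 100 uM, 0.5% DMSO vehicle. Bidirectional curve fitting against DMSO baseline.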
# [2] = read-out: Potassium channel subfamily K member 1 (KCNK1), KCNK1 (gene 3775); assay: LTEA_HepaRG_KCNK1: Life Technologies and Expression Analysis (LTEA) Assay for Potassium channel subfamily K member 1 (KCNK1) using HepaRG (AID 2283511)
# Outline: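 HepaRG, 48 h exposure, 8-pt half-log series top 100 uM, 0.5% DMSO vehicle, duplicates. Readout: KCNK1 transcript by qRT-PCR (Fluidigm array), housekeeping-normalized; bidirectional curve fit relative to DMSO baseline.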
# [3] = read-out: Keratin 19 (KRT19), KRT19 (gene 3880); assay: LTEA_HepaRG_KRT19: Life Technologies and Expression Analysis (LTEA) Assay for Keratin 19 (KRT19) using HepaRG (AID 2283512)
# Outline: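 Gene-expression endpoint in the human liver line HepaRG after 48 h exposure to up to 100 uM test chemical with 0.5% DMSO vehicle; KRT19 mRNA by qRT-PCR, analyzed bidirectionally versus DMSO.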
# [4] = read-out: JUN Transcription Factor, JUN (gene 3725); assay: LTEA_HepaRG_JUN: Life Technologies and Expression Analysis (LTEA) Assay for JUN Transcription Factor using HepaRG (AID 2283513)
# Outline: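 Read-out is JUN transcript level by TaqMan qRT-PCR, normalized to ACTB, GAPDH and POLR2A, after 48 h chemical treatment of HepaRG cells. Concentration-response spanned eight half-log points up to 100 uM in 0.5% DMSO.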
# [5] = read-out: Lipase C (LIPC), LIPC (gene 3990); assay: LTEA_HepaRG_LIPC: Life Technologies and Expression Analysis (LTEA) Assay for Lipase C (LIPC) using HepaRG (AID 2283514)
# Outline: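 HepaRG, 48 h exposure, 8-pt half-log series from 100 uM in 0.5% DMSO, duplicates. Readout: LIPC mRNA by Fluidigm qRT-PCR, housekeeping-normalized (ACTB/GAPDH/POLR2A). Gain or loss fitted bidirectionally against DMSO baseline.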
# [6] = read-out: Lipoprotein lipase (LPL), LPL (gene 4023); assay: LTEA_HepaRG_LPL: Life Technologies and Expression Analysis (LTEA) Assay for Lipoprotein lipase (LPL) using HepaRG (AID 2283515)
# Outline: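 HepaRG, 48 h exposure, 8-pt half-log dilutions from 100 uM, 0.5% DMSO vehicle, duplicates; qRT-PCR (Fluidigm array) of LPL mRNA vs housekeeping genes; bidirectional curve fit relative to DMSO baseline.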
# [7] = read-out: MicroRNA 122 (MIR122), gene 406906; assay: LTEA_HepaRG_MIR122: Life Technologies and Expression Analysis (LTEA) Assay for MicroRNA 122 (MIR122) using HepaRG (AID 2283516); also: the transcript read is the microRNA miR-122
# Outline: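 Human liver HepaRG cultures receive test chemicals for 48 h at eight half-log concentrations from 100 uM. Expression is quantified by qRT-PCR with ACTB/GAPDH/POLR2A normalization and fitted bidirectionally against 0.5% DMSO.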
# [8] = read-out: matrix metalloproteinase-10 (MMP10), MMP10 (gene 4319); assay: LTEA_HepaRG_MMP10: Life Technologies and Expression Analysis (LTEA) Assay for matrix metalloproteinase-10 (MMP10) using HepaRG (AID 2283517)
# Outline: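 Transcript levels come from Fluidigm qRT-PCR normalized to three housekeeping genes, with curves fitted bidirectionally against 0.5% DMSO. Human HepaRG cells were dosed for 48 hours at concentrations up to 100 uM.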
# MYC, MYC (gene 4609) = assay: LTEA_HepaRG_MYC: Life Technologies and Expression Analysis (LTEA) Assay for MYC using HepaRG (AID 2283518)
# Outline: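 Cells are thawed, plated and cultured 48 h, then treated for 48 h with test chemicals (eight half-log concentrations from 100 uM, 0.5% DMSO vehicle). RNA is isolated and MYC expression quantified by qRT-PCR against three housekeeping genes.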
# [9] = read-out: matrix metalloproteinase-3 (MMP3), MMP3 (gene 4314); assay: LTEA_HepaRG_MMP3: Life Technologies and Expression Analysis (LTEA) Assay for matrix metalloproteinase-3 (MMP3) using HepaRG (AID 2283519)
# Outline: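 qRT-PCR read-out of MMP3 mRNA (normalised to three housekeeping genes) in HepaRG liver cells after 48 h chemical exposure; 8-point half-log series, top 100 uM, 0.5% DMSO vehicle. Bidirectional curve fitting against DMSO baseline.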
# [10] = read-out: Paternally Expressed 10 (PEG10), PEG10 (gene 23089); assay: LTEA_HepaRG_PEG10: Life Technologies and Expression Analysis (LTEA) Assay for Paternally Expressed 10 (PEG10) using HepaRG (AID 2283520);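 as to AC50: PEG10 transcript by qRT-PCR normalised to ACTB GAPDH and POLR2A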
# Outline: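 Human HepaRG cultures are dosed for 48 h across an eight-point half-log series starting at 100 uM, with 0.5% DMSO as vehicle and baseline. Gain or loss of PEG10 transcript is measured by qRT-PCR and fitted in both directions.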
# [11] = read-out: Protein phosphatase 2A (PPP2R4), PTPA (gene 5524); assay: LTEA_HepaRG_PPP2R4: Life Technologies and Expression Analysis (LTEA) Assay for Protein phosphatase 2A (PPP2R4) using HepaRG (AID 2283522)
# Outline: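 Cells were plated, cultured 48 h, switched to serum-free induction medium, then dosed for 48 h (8 points, max 100 uM, 0.5% DMSO). RNA was isolated and PPP2R4 expression measured by TaqMan qRT-PCR.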
# [12] = read-out: Phosphatase and tensin (PTEN), PTEN (gene 5728); assay: LTEA_HepaRG_PTEN: Life Technologies and Expression Analysis (LTEA) Assay for Phosphatase and tensin (PTEN) using HepaRG (AID 2283523)
# Outline: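 HepaRG, 48 h exposure, 8-pt half-log series from 100 uM top, 0.5% DMSO vehicle, duplicates. Readout: Fluidigm qRT-PCR of PTEN transcript; housekeeping normalization (ACTB, GAPDH, POLR2A). Gain or loss fitted relative to DMSO baseline.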
# [13] = read-out: solute carrier (SLC22A1), SLC22A1 (gene 6580); assay: LTEA_HepaRG_SLC22A1: Life Technologies and Expression Analysis (LTEA) Assay for solute carrier (SLC22A1) using HepaRG (AID 2283524)
# Outline: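 qRT-PCR readout (TaqMan, Fluidigm arrays) of SLC22A1 transcript, normalized to three housekeeping genes; bidirectional curve fit relative to 0.5% DMSO vehicle. Differentiated human HepaRG cells, 48 h chemical exposure, top concentration 100 uM, half-log steps, eight points.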
# [14] = read-out: Pyruvate Dehydrogenase Kinase 4 (PDK4), PDK4 (gene 5166); assay: LTEA_HepaRG_PDK4: Life Technologies and Expression Analysis (LTEA) Assay for Pyruvate Dehydrogenase Kinase 4 (PDK4) using HepaRG (AID 2283525)
# Outline: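 HepaRG (human liver line), 48 h chemical exposure, 8-pt half-log CRC top 100 uM, 0.5% DMSO vehicle, duplicates. Readout: TaqMan qRT-PCR of PDK4 mRNA, housekeeping-normalized; gain/loss fit relative to DMSO baseline.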
# [15] = read-out: NAD(P)H dehydrogenase [quinone] 1 (NQO1), NQO1 (gene 1728); assay: LTEA_HepaRG_NQO1: Life Technologies and Expression Analysis (LTEA) Assay for NAD(P)H dehydrogenase [quinone] 1 (NQO1) using HepaRG (AID 2283526)
# Outline: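 Transcript induction or suppression is quantified by qRT-PCR in human HepaRG liver cells dosed for 48 hours. Eight half-log concentrations topping at 100 uM are used, with 0.5% DMSO as vehicle and baseline.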
# [16] = read-out: Nuclear factor erythroid 2-related factor 2 (Homo sapiens) (UniProt Q16236); assay: LTEA_HepaRG_NFE2L2: Life Technologies and Expression Analysis (LTEA) Assay for Nuclear factor erythroid 2-related factor 2 (NFE2L2) Transcription Factor using HepaRG (AID 2283527);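 as to outcome: TaqMan qRT-PCR transcript level normalised to ACTB GAPDH and POLR2A housekeeping genes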
# Outline: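 HepaRG, 48 h dosing, 8-pt half-log series from 100 uM in 0.5% DMSO, duplicates. Read-out: NFE2L2 mRNA by qRT-PCR (ACTB/GAPDH/POLR2A normalization). Bidirectional curve fit vs DMSO baseline.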
# [17] = read-out: succinate dehydrogenase complex iron sulfur subunit B (SDHB), SDHB (gene 6390); assay: LTEA_HepaRG_SDHB: Life Technologies and Expression Analysis (LTEA) Assay for succinate dehydrogenase complex iron sulfur subunit B (SDHB) using HepaRG (AID 2283528)
# Outline: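 HepaRG cells (~100,000/well, plated 48 h) exposed in duplicate for 48 h in serum-free induction medium to 8-point half-log series from 100 uM in 0.5% DMSO; mRNA by qRT-PCR normalised to ACTB, GAPDH, POLR2A; bidirectional fit versus DMSO.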
# [18] = read-out: Interleukin 6 Receptor (IL6R), IL6R (gene 3570); assay: LTEA_HepaRG_IL6R: Life Technologies and Expression Analysis (LTEA) Assay for Interleukin 6 Receptor (IL6R) using HepaRG (AID 2283510)
# Outline: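 Cells were thawed, plated and cultured 48 h, then medium was changed to serum-free induction medium. Chemicals were added in duplicate (100 uM top, half-log steps, 0.5% DMSO) for 48 h. Lysates were analyzed by qRT-PCR for IL6R expression.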
# [19] = read-out: Nuclear factor NF-kappa-B p105 subunit (Homo sapiens) (UniProt P19838); assay: LTEA_HepaRG_NFKB1: Life Technologies and Expression Analysis (LTEA) Assay for Nuclear Factor Kappa B Subunit 1 (NFKB1) using HepaRG (AID 2283521);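 also: TaqMan qRT-PCR transcript normalised to ACTB GAPDH and POLR2A housekeeping genes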
# Outline: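 Differentiated human HepaRG cells in serum-free induction medium with 0.5% DMSO were exposed for 48 h to eight half-log concentrations, top 100 uM, in duplicate. NFKB1 mRNA measured by Fluidigm TaqMan qRT-PCR, normalised to ACTB, GAPDH and POLR2A; bidirectional fit versus DMSO.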
# Nuclear factor erythroid 2-related factor 2 (Homo sapiens), sequence (Q16236 whole entry, looked up): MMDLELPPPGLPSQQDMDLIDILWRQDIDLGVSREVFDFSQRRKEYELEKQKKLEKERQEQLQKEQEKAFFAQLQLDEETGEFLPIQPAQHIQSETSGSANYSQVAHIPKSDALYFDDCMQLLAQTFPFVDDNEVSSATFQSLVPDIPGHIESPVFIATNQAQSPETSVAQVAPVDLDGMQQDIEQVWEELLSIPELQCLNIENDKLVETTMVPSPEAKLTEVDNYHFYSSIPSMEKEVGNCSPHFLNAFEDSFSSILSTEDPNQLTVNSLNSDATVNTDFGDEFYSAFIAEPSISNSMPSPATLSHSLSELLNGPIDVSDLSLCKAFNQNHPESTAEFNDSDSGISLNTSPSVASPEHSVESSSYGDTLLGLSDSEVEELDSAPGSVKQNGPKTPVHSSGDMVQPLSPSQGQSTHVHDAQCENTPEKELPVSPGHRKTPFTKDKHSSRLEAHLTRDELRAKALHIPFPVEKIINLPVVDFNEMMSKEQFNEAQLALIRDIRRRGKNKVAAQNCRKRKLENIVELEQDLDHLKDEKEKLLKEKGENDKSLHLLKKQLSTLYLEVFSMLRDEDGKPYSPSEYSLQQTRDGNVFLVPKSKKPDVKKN
# Nuclear factor NF-kappa-B p105 subunit (Homo sapiens), sequence (P19838 whole entry, looked up): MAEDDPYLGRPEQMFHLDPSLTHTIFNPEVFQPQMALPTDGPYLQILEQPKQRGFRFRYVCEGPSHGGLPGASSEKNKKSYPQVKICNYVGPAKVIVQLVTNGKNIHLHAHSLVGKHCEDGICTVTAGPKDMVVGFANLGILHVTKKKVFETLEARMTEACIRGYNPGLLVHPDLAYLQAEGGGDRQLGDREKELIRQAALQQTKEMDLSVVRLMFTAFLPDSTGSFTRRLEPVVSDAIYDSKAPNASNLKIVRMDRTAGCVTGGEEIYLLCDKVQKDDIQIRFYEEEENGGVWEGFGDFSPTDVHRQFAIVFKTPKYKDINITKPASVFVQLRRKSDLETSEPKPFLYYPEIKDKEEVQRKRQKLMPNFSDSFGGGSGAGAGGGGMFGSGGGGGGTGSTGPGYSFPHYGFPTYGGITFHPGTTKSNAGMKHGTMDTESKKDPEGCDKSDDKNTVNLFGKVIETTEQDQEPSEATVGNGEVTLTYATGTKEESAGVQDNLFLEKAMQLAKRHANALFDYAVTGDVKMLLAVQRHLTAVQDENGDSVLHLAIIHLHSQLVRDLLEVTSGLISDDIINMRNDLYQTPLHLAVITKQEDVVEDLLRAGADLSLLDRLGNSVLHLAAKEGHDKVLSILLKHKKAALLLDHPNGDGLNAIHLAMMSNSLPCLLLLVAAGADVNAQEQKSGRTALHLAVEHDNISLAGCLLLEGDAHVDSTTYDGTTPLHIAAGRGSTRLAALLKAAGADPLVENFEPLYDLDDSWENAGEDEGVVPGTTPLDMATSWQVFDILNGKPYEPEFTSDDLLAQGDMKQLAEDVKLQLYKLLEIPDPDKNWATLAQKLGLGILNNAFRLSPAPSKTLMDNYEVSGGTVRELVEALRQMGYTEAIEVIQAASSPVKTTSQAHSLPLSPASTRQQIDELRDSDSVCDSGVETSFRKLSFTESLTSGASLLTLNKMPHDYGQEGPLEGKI
structure (smiles),measurement,setting,value
COc1ccc(-n2nc(C(F)F)cc2-c2ccc(S(C)=O)cc2)cc1 (stereo not drawn),outcome,[1],inactive
same,outcome,[2],inactive
same,outcome,[3],inactive
same,outcome,[4],inactive
same,outcome,[5],inactive
same,AC50,[6],31.1 µM (active)
same,outcome,[7],inactive
same,outcome,[8],inactive
same,outcome,"MYC, MYC (gene 4609)",inactive
same,outcome,[9],inactive
same,outcome,[10],inactive
same,outcome,[11],inactive
same,outcome,[12],inactive
same,outcome,[13],inactive
same,outcome,[14],inactive
same,outcome,[15],inactive
same,outcome,[16],inactive
same,outcome,[17],inactive
O=C(OC[C@H]1O[C@@H](OC(=O)c2cc(O)c(O)c(OC(=O)c3cc(O)c(O)c(O)c3)c2)[C@H](OC(=O)c2cc(O)c(O)c(OC(=O)c3cc(O)c(O)c(O)c3)c2)[C@@H](OC(=O)c2cc(O)c(O)c(OC(=O)c3cc(O)c(O)c(O)c3)c2)[C@@H]1OC(=O)c1cc(O)c(O)c(OC(=O)c2cc(O)c(O)c(O)c2)c1)c1cc(O)c(O)c(OC(=O)c2cc(O)c(O)c(O)c2)c1,AC50,[1],10.5 µM (active)
same,outcome,[2],inactive
same,outcome,[3],inactive
same,outcome,[4],inactive
same,AC50,[5],8.46 µM (active)
same,AC50,[6],15.2 µM (active)
same,AC50,[7],9.05 µM (active)
same,AC50,[8],9.49 µM (active)
same,AC50,"MYC, MYC (gene 4609)",6.08 µM (active)
same,AC50,[9],15.2 µM (active)
same,AC50,[10],9.75 µM (active)
same,AC50,[11],3.88 µM (active)
same,outcome,[12],inactive
same,AC50,[13],15.2 µM (active)
same,AC50,[14],24.5 µM (active)
same,AC50,[15],5.1 µM (active)
same,AC50,[16],15.2 µM (active)
same,outcome,[17],inactive
CC(C)c1cccc(C(C)C)c1N1C(=O)c2ccc(O)cc2C1=O,outcome,[1],inactive
same,outcome,[2],inactive
same,AC50,[3],88.7 µM (active)
same,outcome,[4],inactive
same,AC50,[5],82.8 µM (active)
same,AC50,[6],83.4 µM (active)
same,AC50,[7],93.6 µM (active)
same,AC50,[8],89.9 µM (active)
same,AC50,"MYC, MYC (gene 4609)",50 µM (active)
same,AC50,[9],93.4 µM (active)
same,AC50,[10],76.8 µM (active)
same,outcome,[11],inactive
same,outcome,[12],inactive
same,AC50,[13],91.4 µM (active)
same,outcome,[14],inactive
same,outcome,[15],inactive
same,outcome,[16],inactive
same,AC50,[17],50 µM (active)
CC(C)=CCC/C(C)=C\CO,outcome,[18],inactive
same,outcome,[2],inactive
same,outcome,[3],inactive
same,outcome,[4],inactive
same,outcome,[5],inactive
same,outcome,[6],inactive
same,outcome,[7],inactive
same,outcome,[8],inactive
same,outcome,"MYC, MYC (gene 4609)",inactive
same,outcome,[9],inactive
same,outcome,[10],inactive
same,outcome,[19],inactive
same,outcome,[11],inactive
same,outcome,[12],inactive
same,outcome,[13],inactive
same,outcome,[14],inactive
same,outcome,[16],inactive
same,outcome,[17],inactive
CCOCCOCCOCCO,outcome,[1],inactive
same,outcome,[2],inactive
same,outcome,[3],inactive
same,outcome,[4],inactive
same,outcome,[5],inactive
same,outcome,[6],inactive
same,outcome,[7],inactive
same,outcome,[8],inactive
same,outcome,"MYC, MYC (gene 4609)",inactive
same,outcome,[9],inactive
same,outcome,[10],inactive
same,outcome,[11],inactive
same,outcome,[12],inactive
same,outcome,[13],inactive
same,outcome,[14],inactive
same,outcome,[15],inactive
same,outcome,[16],inactive
same,outcome,[17],inactive
O=C(O)CC(O)C(=O)O (stereo not drawn),outcome,[1],inactive
same,outcome,[2],inactive
same,outcome,[3],inactive
same,outcome,[4],inactive
same,outcome,[5],inactive
same,outcome,[6],inactive
same,outcome,[7],inactive
same,outcome,[8],inactive
same,outcome,"MYC, MYC (gene 4609)",inactive
same,outcome,[9],inactive
same,outcome,[10],inactive
same,outcome,[11],inactive
same,outcome,[12],inactive
same,outcome,[13],inactive
same,outcome,[14],inactive
same,outcome,[15],inactive
same,outcome,[16],inactive
same,outcome,[17],inactive

# — PubChem BioAssay (EPA / NIEHS)
